# Laboratory results reported in PubChem BioAssay (Tox21).
# Results filed as inconclusive are left out. Values without a mark were called inactive. Active and inactive are the calls of the source. Calls follow the shape of the dose curve; as a rule, active = well fitted activation curve with a large enough effect in the repeat runs; inconclusive = weak or mixed curves; inactive = no such curve, though single readings can be large or run the other way.
# Molecular target: Nuclear receptor subfamily 1 group I member 3 (Homo sapiens) (UniProt Q14994)
# Assay: qHTS assay to identify small molecule agonists of the constitutive androstane receptor (CAR) signaling pathway (AID 1224839); also: nearly all actives have a fitted effect of over 15% in size;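 as to activation: HepG2 cells stably carrying human CAR and a CYP2B6 luciferase reporter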
# Details: HepG2 hCAR CYP2B6-luciferase, agonist mode, 24 h; series mostly up to 92.4 µM; activation: at the top concentration
# Source text: National Center for Advancing Translational Sciences [NCATS] NIH Chemical Genomics Center [NCGC] U.S. Environmental Protection Agency [EPA] National Institutes of Environmental Health Sciences [NIEHS] National Toxicology Program [NTP] Assay overview: The constitutive androstane receptor (CAR) is a nuclear receptor which regulates multiple drug metabolizing enzymes (DMEs) and transporters. Activating CAR will generally increase the transcription and subsequent translation of CYP2B6 and CYP3A4. These two DMEs represent about 50% of the drug metabolizing potential in the body. […] Recently, there have also been studies performed indicating CARs role in energy metabolism and cancer therapy. Therefore, inducing CARs activity could have a potential effect on diabetes and cancer. Identifying environmental toxins and compounds which modulate CAR, through the use of the Tox21 10K compound collection, will be an important step in determining the toxicity and potential therapeutic effects these factors will have on the human body.
# Assay Protocol Summary: A double-stable (hCAR and CYP2B6-2.2kb) transfected cell line, derived from human hepatoma (HepG2) cells, was utilized for the duration of the quantitative high-throughput screens. The HepG2-CYP2B6-hCAR cells suspended in DMEM culture medium supplemented with 10% FBS, 5 ug/mL blasticidin, 0.5 mg/mL geneticin, 100 U/mL penicillin and 100 ug/mL streptomycin were dispensed at 2500 cells/4 uL/well in 1536-well white solid bottom plates using a Multidrop Combi. After the assay plates were incubated at 37 C/5% CO2 for 4 hrs, 23 nL of compounds at 15 concentrations (from 5-48 columns) or positive control (from 1 to 4 columns) were transferred to the assay plates using a Pintool station. One uL of PK11195, was added using a Flying Reagent Dispenser to generate a final concentration of 0.75 uM PK11195 inside each well. After a 24 hr incubation period at 37 C/5% CO2, four uL of ONE-Glo reagent was added into the assay plates using a Flying Reagent Dispenser. After a 30 min incubation period at room temperature, the luminescence intensity in the assay plates was measured using a ViewLux plate reader.
# % is scaled to controls: 0 for no effect and ±100 for the full control effect; potency is read from the fitted curve at half-maximal effect.
# Sequence of Nuclear receptor subfamily 1 group I member 3 (Homo sapiens) (Q14994 whole entry, looked up): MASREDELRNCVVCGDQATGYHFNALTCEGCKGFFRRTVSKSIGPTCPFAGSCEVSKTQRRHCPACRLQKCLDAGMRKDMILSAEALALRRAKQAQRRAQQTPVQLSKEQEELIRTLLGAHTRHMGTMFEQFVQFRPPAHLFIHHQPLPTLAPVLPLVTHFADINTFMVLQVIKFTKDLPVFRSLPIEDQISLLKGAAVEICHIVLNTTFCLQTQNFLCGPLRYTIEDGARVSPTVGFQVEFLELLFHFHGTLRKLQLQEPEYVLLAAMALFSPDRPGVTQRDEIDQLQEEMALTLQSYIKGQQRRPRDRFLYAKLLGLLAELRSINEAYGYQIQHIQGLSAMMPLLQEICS
SMILES,activation,Potency
CC(C)(C)C1CCCCC1O (stereo not given),-2.7%,
FC(F)(F)C(F)(F)C(F)(F)C(F)(F)C(F)(F)C(F)(F)CCI,11.6% [at 42.5 µM],
C=C(C)C(=O)OCCOc1ccccc1,11%,
COc1ccc(OC)c(OC)c1,0.462%,
CN(c1nccc(=O)[nH]1)C1CCN(c2nc3ccccc3n2Cc2ccc(F)cc2)CC1,4.63% [at 42.5 µM],
Cn1c(=O)c2c(ncn2CC(O)CO)n(C)c1=O (stereo not given),-1.45% [at 42.5 µM],
CCOc1nc2cccc(C(=O)O)c2n1Cc1ccc(-c2ccccc2-c2nn[nH]n2)cc1,-3.28% [at 42.5 µM],
CCN(CC)CCc1nc(-c2ccccc2)no1,,9.44 µM (active)
O=C(Cl)c1c(Cl)cccc1Cl,0.969%,
Oc1ccc(Cc2ccccc2)cc1,,56.6 µM (active)
CC(C(=O)O)c1ccc(-c2ccccc2)c(F)c1 (stereo not given),1.13%,
Cc1ccc(C(=O)C(C)CN2CCCCC2)cc1 (stereo not given),3.83% [at 42.5 µM],
CC(C(=O)O)c1ccc(C(=O)c2ccccc2)s1 (stereo not given),,16.8 µM (active)
CCOC(=S)SSC(=S)OCC,-1.15%,
NC(N)=NN=C(/C=C/c1ccc([N+](=O)[O-])o1)/C=C/c1ccc([N+](=O)[O-])o1,-21.9% [at 42.5 µM],
CCN(CC)CCNC(C(=O)OCCC(C)C)c1ccccc1 (stereo not given),-7.17% [at 42.5 µM],
COCCO,1.58%,
O=S1(=O)c2cccc3cccc(c23)N1CCCN1CCN(c2ccc(F)cc2)CC1,,26.6 µM (active)
N#CCCNCCC#N,-0.594%,
C=C(C)C(=O)OCCN(C)C,-2.29%,

SMILES,activation,Potency
NC(N)=N/N=C/c1c(Cl)cccc1Cl,-2% [at 42.5 µM],
Oc1ccc2c(c1)OCO2,4.28%,
CCN(CC)CCOC(=O)C1(c2ccccc2)CCCC1,11.6% [at 42.5 µM],
NC(=S)N/N=C/c1cccnc1,-1.48% [at 42.5 µM],
C=CC[N+]1([C@H]2C[C@H]3[C@@H]4CC[C@H]5C[C@H](OC(C)=O)[C@@H](N6CCCCC6)C[C@]5(C)[C@H]4CC[C@]3(C)[C@H]2OC(=O)CC)CCCCC1,-3.68% [at 42.5 µM],
CC(=O)N(CC(=O)N(C)C)c1ccccc1,-1.54% [at 42.5 µM],
CC1(C)CCC(C)(C)c2cc(NC(=O)c3ccc(C(=O)O)cc3)ccc21,0.953% [at 42.5 µM],
CCOC(=O)CC(=O)c1cc(F)c(Cl)nc1Cl,-4.67%,
O=CNc1ccccc1,-0.33%,
Nc1ccc(C(=O)N2CC3CC(CN(Cc4ccccc4)C3)C2)cc1,0.904% [at 42.5 µM],
CN1CCN(C2=Nc3ccccc3Sc3ccc(Cl)cc32)CC1,8.52% [at 42.5 µM],
Cc1cccc(OCCOc2cccc(C)c2)c1,,29 µM (active)
O=[N+]([O-])c1cc[n+]([O-])cc1,-24.8%,
NCCCOCCOCCOCCCN,3.08%,
Oc1ccc(O)c2c(O)cccc12,8.88%,
OC(CCN1CCCCC1)(c1ccccc1)C1CCCCC1 (stereo not given),-2.95% [at 42.5 µM],
CN(C)CC/C=C1\c2ccccc2COc2ccccc21,-4.41% [at 42.5 µM],
COC(=O)CSc1cc(N=c2sc(=O)n3n2CCCC3)c(F)cc1Cl,-1.63%,
CC(C)CCCC(C)CCO (stereo not given),-2.7%,
CCCCCC/C=C/C=O,-3.22%,
